High-throughput results deposited in PubChem by several laboratories.
Compounds with a hit are over-represented: about 5.9% of the library has one in this group of screens.
GAA850 FXN act = FXN promoter activators, primary screen, cell-based, luciferase luminescence, HEK293 lucGAA850; actives 0.56% (n = 360,000); HEK293 lucGAA850 FXN promoter luciferase reporter, 24 h; percent of 10 µM SAHA response; activation, % at 6 µM;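 active = activation above the average of all compounds screened plus 3 SD, cutoff fixed separately per campaign, cut at about 7.5% in these data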;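 also: 0% = DMSO wells and 100% = 10 µM SAHA wells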
HSF-1 act = HSF-1 activators, primary screen, NIH3T3-HGL cells, MG132 stress, luminescence, single point; actives 1.7% (n = 300,000); activation, % at 9 µM; NIH3T3-HGL HSF-1 luciferase reporter, 8 h; 100% = twice DMSO control signal;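 active = mean replicate activation of at least 50% with a set share of replicates each reaching 50%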;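 also: 0% = median of the neutral control wells and 100% = twice that signal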
NR0B1 inh = DAX1 (NR0B1) inhibitors, primary screen, cell-based, HEK293, Gal4-DAX1, luciferase luminescence | inhibition, % at 6.75 µM | HEK293 Gal4-DAX1 luciferase reporter | actives 0.99% (n = 340,000) | Nuclear receptor subfamily 0 group B member 1 (Homo sapiens), P51843;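 active = inhibition above the mean over all tested compounds plus 3 SD, cut at about 4.2% in these data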;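 also: 0% = DAX1-transfected cells with DMSO and 100% = empty-vector control cells with DMSO; inhibition shows as a rise in luminescence from relieved DAX1 repression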
Target sequence (P51843 207-470 limits assumed): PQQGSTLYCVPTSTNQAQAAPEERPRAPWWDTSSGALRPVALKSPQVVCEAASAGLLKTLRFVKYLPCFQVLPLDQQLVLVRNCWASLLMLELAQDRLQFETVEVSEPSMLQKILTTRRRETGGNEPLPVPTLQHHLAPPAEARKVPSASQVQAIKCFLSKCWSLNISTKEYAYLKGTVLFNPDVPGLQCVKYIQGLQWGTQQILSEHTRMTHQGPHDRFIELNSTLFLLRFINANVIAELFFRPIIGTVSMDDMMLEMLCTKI
HSF1 inhib = HSF1 inhibitors in luciferase reporter cells, primary screen, cell-based, NIH3T3, luminescence. NIH3T3-HGL HSE-luciferase, MG132-induced, luminescence 8 h; hits give low values. activity change, negative = inhibition, % at 7.5 µM (by protocol). actives 0.77% (n = 300,000). AID 2098, 2009;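 active = more than half of replicate wells show activity change below -50%, luminescence cut by over half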;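 also: luciferase reports HSF-1 transcriptional activity via heat shock element; 0% = median of DMSO wells and -100% = zero luminescence signal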
AHR activator = AHR activators, primary screen, cell-based, luminescence, luciferase reporter, human; activation, % at 5 µM; AHR-responsive luciferase reporter cells; actives 2.5% (n = 320,000); in the data active = activation above about 47%;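 also: 0% = vehicle wells and 100% = reference agonist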
HSP90 refold inh = HSP90 inhibitors, primary screen, cell lysate, luminescence | Heat shock protein HSP 90 (rabbit reticulocyte lysate; luciferase refolding) | inhibition, % at 5.6 µM | actives 0.91% (n = 290,000) | Rabbit reticulocyte lysate, luciferase refolding luminescence, 3 h;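 active = inhibition above the screen-wide mean plus 3 SD, computed separately per campaign, cut at about 16% in these data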;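 also: 0% = DMSO wells and 100% = 60 µM geldanamycin wells; inhibitors lower the luminescence because luciferase stays unfolded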
AHR act cf = AHR activators, confirmation, cell-based, luminescence, luciferase reporter, human; activation, % at 9 µM; actives 87% (n = 2,300); human cells, AHR-responsive luciferase reporter; shares compounds with AHR activator; in the data active = activation above about 49%;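 also: HepG2 hepatoma cells carrying a DRE-driven firefly luciferase reporter; 0% = vehicle wells and 100% = reference agonist wells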
PXR act counter = human PXR activators, counter-screen for AHR activator project, cell-based, luciferase luminescence. AID 434939, 2010. actives 88% (n = 2,300). cell-based PXR reporter. activation, % at 11.6 µM. shares compounds with AHR activator; in the data active = activation above about 11%;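 also: human hepatoma DPX-2 cells expressing full-length human PXR; 0% = DMSO and 100% = reference agonist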
Target sequence (O75469 whole entry, looked up): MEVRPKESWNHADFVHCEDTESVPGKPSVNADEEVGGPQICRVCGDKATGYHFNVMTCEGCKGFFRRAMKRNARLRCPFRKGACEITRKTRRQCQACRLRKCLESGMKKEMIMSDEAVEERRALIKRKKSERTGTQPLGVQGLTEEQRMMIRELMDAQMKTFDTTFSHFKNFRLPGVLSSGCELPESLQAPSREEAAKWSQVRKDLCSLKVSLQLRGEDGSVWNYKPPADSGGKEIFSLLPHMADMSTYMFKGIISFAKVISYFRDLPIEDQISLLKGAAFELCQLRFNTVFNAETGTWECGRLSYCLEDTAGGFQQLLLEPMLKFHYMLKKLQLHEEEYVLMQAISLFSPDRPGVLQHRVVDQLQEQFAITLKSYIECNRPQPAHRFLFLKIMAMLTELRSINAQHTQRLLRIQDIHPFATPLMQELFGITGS
Numbers without * were called inactive; u = inconclusive; x = no result shown.

SMILES	GAA850 FXN act	HSF-1 act	NR0B1 inh	HSF1 inhib	AHR activator	HSP90 refold inh	AHR act cf	PXR act counter
Cc1ccc(S(=O)(=O)N(CC(=O)Nc2ccccc2-c2ccccc2)c2ccc(C)cc2C)cc1	2.5	41.9	0.4	0.3	-4.9	3.3	x	x
O=C(NC(=S)Nc1ccccc1O)c1ccccc1Cl	2.8	39.0	0.2	27.1	89.0*	1.1	127.5*	20.9*
CCCCn1c(SCC(=O)Nc2cc(C)on2)nc2cc(S(N)(=O)=O)ccc21	0.0	x	0.3	x	-0.9	x	x	x
O=C(NNC(=O)C1CC1)c1cc2cc3ccccc3nc2s1	1.4	-6.1	1.2	-3.7	109.8*	1.3	72.1*	12.1*
CCOc1ccc(C2N(c3ccc(Cl)cc3)C(=O)C3CCCN32)cc1OC (stereo not given)	-0.9	-0.7	0.9	-0.7	2.6	1.3	x	x
O=C(Nc1ccccc1C(=O)N/N=C/c1ccc(O)cc1)c1ccccc1	2.3	29.7	-1.2	15.5	102.6*	13.4	88.3*	28.3*
OCCNc1nc(-c2ccccc2)nc2c1oc1ccccc12	-0.7	-4.1	-0.1	2.4	103.8*	-3.9	95.8*	26.1*
COc1ccc(NC(=O)/C(C#N)=C/c2ccc(Br)o2)cc1	2.9	10.9	0.6	7.8	-4.8	-0.6	x	x
O=C1Nc2ccccc2N(O)N1c1cc(-c2ccccc2)[nH]n1	1.9	40.2	-0.4	28.2	2.3	0.9	x	x
Cc1ccc(C(=O)Nc2cccc(C(F)(F)F)c2)cc1Nc1ncnc2nc[nH]c12	3.1	-49.3	1.2	-41.5	83.7*	x	39.1	30.0*
CSc1nc(N)c2c3c(sc2n1)COC(C(C)C)C3 (stereo not given)	0.5	0.0	1.1	-3.0	96.6*	0.2	109.5*	18.3*
CCCOc1cccc(C(=O)Nc2cccnc2)c1	1.6	10.4	-0.3	-6.0	16.2	3.6	x	x
Cc1cc(C(=O)COC(=O)c2ccc([N+](=O)[O-])o2)c(C)n1CC1CCCO1 (stereo not given)	-1.2	-11.6	0.5	-8.7	0.1	8.2	x	x
CCOC(=O)[C@H]1[C@H]2COc3cc(OC)ccc3[C@@H]2N2C(=O)c3cc(F)c(F)cc3NC(=O)[C@@]12C	-7.6	x	-1.0	x	9.8	x	x	x
COc1ccc([N+](=O)[O-])cc1NCc1cccnc1	2.8	3.8	0.4	-1.9	4.9	0.7	x	x
O=C(NCC(=O)N1CCN(c2ccccc2F)CC1)c1ccco1	1.1	16.9	0.4	0.0	x	2.3	x	x
CC(=O)C1=C(O)C(=O)N(c2nccs2)C1c1ccc(Br)cc1 (stereo not given)	1.9	-1.3	1.5	8.9	171.3*	2.2	43.3	8.6
CNC(=O)NC(=O)CSc1cccc(C(F)(F)F)c1	4.1	27.5	0.3	5.3	4.6	1.8	x	x
COc1ccc(NC(=O)CSc2nc(N)c3cc4c(nc3n2)CC(C)(C)OC4)cc1	2.6	-1.8	1.0	0.5	2.9	3.0	x	x
Cc1cc(C)c2oc(=O)cc(CN3CCC(C)CC3)c2c1	0.5	1.6	3.6	5.6	1.1	2.7	x	x
CC(=O)c1sc2nc(-c3ccco3)ccc2c1N	6.4	17.2	x	7.6	-0.3	5.8	x	x
Cc1ccc(OCC(=O)NCc2cccs2)c([N+](=O)[O-])n1	4.4	6.8	-0.2	-13.9	105.4*	2.6	6.4	11.8*
c1ccc(-c2ccc(-c3ccncn3)cc2)cc1	2.0	43.9	2.9	9.4	17.2	x	x	x
CS(=O)(=O)c1cnc2c(-c3ccc(F)cc3)cnn2c1N	7.0	40.0	1.9	19.1	-6.4	-1.8	x	x
COc1ccc2c(C)nc(Nc3nc(C)cc(C)n3)nc2c1	-4.6	-2.2	1.9	7.0	108.7*	-3.7	100.9*	20.8*
SMILES	GAA850 FXN act	HSF-1 act	NR0B1 inh	HSF1 inhib	AHR activator	HSP90 refold inh	AHR act cf	PXR act counter
Cc1cc(-c2nc3ncccc3o2)ccc1N	1.3	16.5	0.7	8.1	8.6	-4.5	x	x
Cc1cc(Br)c(NC(=O)Cn2c([N+](=O)[O-])cnc2C)cc1C	1.5	-10.5	-0.8	-1.3	3.8	1.5	x	x
CCc1csc(CNC(=O)C2CCC(=O)N(Cc3cccc(OC)c3)C2)n1 (stereo not given)	1.9	x	0.1	x	x	x	x	x
C=CCc1c(C)nc(SC)nc1Nc1ccc(C(C)=O)cc1	4.0	25.0	-1.1	-4.7	82.6*	-2.4	73.0*	119.6*
CSc1ccccc1NC(=O)CN(C)C(=O)CNC(=O)c1ccc(Oc2ccccc2)cc1	2.3	x	-1.3	x	x	x	x	x
Nc1c(Cl)cc(-c2csc(N3CCCC3c3nc4cc(Cl)c(N5CCCCC5)cc4n3CCCO)n2)cc1Cl (stereo not given)	2.8	-2.1	0.6	-3.0	85.9*	x	85.7*	196.8*
CC(=O)Nc1ccc(/C=C/c2nc(-c3ccccc3O)n[nH]2)cc1	7.0	47.1	-0.1	26.1	80.5*	-3.5	103.8*	7.0
C=CCCC(=O)Nc1nc(C)c(-c2csc(Nc3ccc(Cl)cc3Cl)n2)s1	-0.9	2.8	1.1	-1.5	102.0*	3.2	73.2*	25.4*
O=C(CCNC(=O)C1CCN(S(=O)(=O)c2ccccc2)CC1)NCc1ccncc1	0.3	-3.5	-0.8	-8.2	1.1	-2.5	x	x
COc1ccc(NC(=O)C2Cc3c(-c4cccc(F)c4)ccnc3O2)cn1 (stereo not given)	-0.6	x	x	x	x	x	x	x
Cc1cc(N2CCC(C)CC2)c(F)cc1[N+](=O)[O-]	2.5	9.3	-0.3	-3.1	0.7	-1.7	x	x
c1ccc2c(c1)oc1c(Nc3ccc4c(c3)OCCO4)ncnc12	2.0	47.3	-0.1	20.7	95.3*	5.4	109.7*	18.6*
Fc1ccccc1-c1nc(-c2ccccc2)no1	2.7	u	0.6	26.4	92.7*	-4.6	125.9*	12.8*
C/C(=N/NC(=O)CNc1ccc(C)cc1)c1ccc(Br)s1	1.7	0.7	-0.5	0.6	82.9*	2.2	60.8*	15.2*
O=[N+]([O-])c1cc(/C=N\Nc2nc(-c3ccccc3)cs2)ccc1O	2.0	28.1	-0.6	10.6	118.7*	-2.6	39.4	3.5
N#Cc1cccc(NC(=O)c2cc(C3CCCCN3C(=O)c3ccccn3)on2)c1 (stereo not given)	0.0	x	x	x	x	x	x	x
Nc1nc(Nc2cccc(F)c2)nc2ccccc12	2.2	55.5*	3.3	35.8	82.6*	0.0	75.4*	35.3*
